Assay outcomes: PubChem, National Center for Advancing Translational Sciences (NCATS)
An excerpt weighted towards active compounds, which were near 3.9% of everything screened.
D1 potentiator = human D1 dopamine receptor positive modulation; P21728; HEK293 TREx D1 cells, calcium flux, dopamine EC20 potentiation; potentiation, % at 10 µM; actives 0.036% (n = 360,000); in the data active = potentiation above about 30%; also: 0% is about no effect
D1 agonist = human D1 receptor agonism. HEK293 T-REx D1 cells, calcium flux, agonist mode. P21728. activation, % at 2 µM. AID 504660. actives 1% (n = 360,000); in the data active = activation above about 30%; also: 0% is about no effect
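Tetracycline-induced HEK293 TREx D1 cells, force-coupled to calcium signalling, were dye-loaded with a no-wash calcium kit. Compound was pin-added after a 10 s baseline. Fluorescence was read kinetically at 1 cycle/s for 180 s, with calcium rises flagged as agonism.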
USP2a inh = blocks human ubiquitin-specific protease USP2a; USP2 core, Ub-CHOP2 coupled fluorogenic reporter, 485/531; Potency, µM (series often up to 38.3 µM), inactives show top-dose activity change, negative = inhibition, usual class: inhibitors; actives 0.01% (n = 330,000);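 also: potency is read from the fitted curve at half-maximal effect; plate controls were DMSO wells for no effect and full inhibition by NEM control for full effect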
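USP2 core (10nM final) preincubated 30min RT with compound in 20mM Tris-HCl pH 8.0, 2mM CaCl2, 2mM beta-mercaptoethanol, 0.05% CHAPS; 25nM Ub-CHOP2 plus 25nM reporter substrate added, fluorescence (Ex485/Em531) read after 60min.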
GALK inhibitor = blocks human galactokinase activity; P51570; Purified GALK, Kinase-Glo residual ATP luminescence; Potency, µM (titrated, usually from 57.5 µM), inactives show at the highest dose activity change, negative = inhibition, usual class: inhibitors; actives 0.007% (n = 270,000); AID 1868; also: potency is read from the fitted curve at half-maximal effect; % is scaled to controls: 0 for no effect and ±100 for the full control effect
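The enzyme phosphorylates galactose (100 uM) using ATP (35 uM); inhibition is detected as higher residual ATP, quantified by bioluminescence after 1 h reaction at room temperature, pH 8.0.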
Eya2 inh = inhibitors of human Eya2 phosphatase activity; O00167; recombinant Eya2, OMFP fluorescence dephosphorylation (OMFP is methylfluorescein phosphate); Potency, µM (highest dose often 76.9 µM), without a hit: at the highest dose activity, negative = inhibition, most hits filed as inhibitors; actives 0.006% (n = 330,000); also: potency is read from the fitted curve at half-maximal effect; % is scaled to controls: 0 for no effect and ±100 for the full control effect
Target sequence (O00167 whole entry, looked up): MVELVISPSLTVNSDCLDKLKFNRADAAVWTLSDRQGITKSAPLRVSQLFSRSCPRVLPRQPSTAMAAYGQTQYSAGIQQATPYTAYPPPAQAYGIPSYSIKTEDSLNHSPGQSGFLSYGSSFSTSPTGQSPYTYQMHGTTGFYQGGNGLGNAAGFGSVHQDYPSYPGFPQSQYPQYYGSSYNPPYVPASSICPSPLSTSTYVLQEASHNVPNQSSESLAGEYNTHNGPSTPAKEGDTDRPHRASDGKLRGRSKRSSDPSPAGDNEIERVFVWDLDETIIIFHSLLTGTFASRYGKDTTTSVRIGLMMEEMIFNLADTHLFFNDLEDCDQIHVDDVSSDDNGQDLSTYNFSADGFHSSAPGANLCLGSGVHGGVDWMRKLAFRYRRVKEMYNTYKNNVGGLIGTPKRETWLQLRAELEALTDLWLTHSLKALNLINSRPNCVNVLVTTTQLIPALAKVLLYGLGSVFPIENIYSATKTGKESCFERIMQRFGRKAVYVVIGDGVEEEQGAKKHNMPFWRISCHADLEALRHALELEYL
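Eya2 (0.2 uM) preincubated 10 min at ambient with compound, then OMFP substrate added at 50 uM; 10 min reaction in 50 mM HEPES pH 7.5, 50 mM NaCl, 5 uM MgCl2, 0.05% BSA, 1 mM DTT. Fluorescence read at Ex 485/Em 525 nm.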
D1 antag = blocks dopamine activation of the human D1 receptor. P21728. HEK293 TREx D1 cells, calcium flux, dopamine EC80; active compounds read low. activity change, negative = inhibition, % at 10 µM. actives 3.2% (n = 360,000). AID 504652; in the data active = activity change below about -30%; also: % is scaled to controls: 0 for no effect and ±100 for the full control effect
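Antagonism measured as reduced calcium response to an EC80 dopamine addition following 180 s compound pre-read; cells were inducible HEK293 Trex D1 plated overnight at 30 C, read kinetically at 1 cycle/sec.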
* marks the source's active call; other numbers are inactive results; ? = inconclusive; nt = not tested or not shown. Unless noted, calls follow the shape of the dose curve; as a rule, active = well fitted inhibition curve with a large enough effect; inconclusive = small, poorly fitted or top-dose-only effect, or effect the other way; inactive = flat fitted curve, though single readings scatter.

SMILES	D1 potentiator	D1 agonist	USP2a inh	GALK inhibitor	Eya2 inh	D1 antag
COc1ccc(OC)c(-c2cc(C(=O)Nc3sc4c(c3C#N)CCC(C)C4)c3ccccc3n2)c1 (stereo not drawn)	-3	3	1%	1%	1%	-47*
Fc1ccc(CSc2ncnc3scc(-c4ccccc4)c23)cc1	-7	35*	-1%	-1%	3%	-13
O=C(O)CC1NC(=O)N(c2ccccc2)C1=O (stereo not drawn)	-5	1	2%	-3%	10%	2
Cc1ccc(N=Nc2c(O)[nH]c3ccc(F)cc23)cc1	-2	117*	?	-1%	8%	-48*
Cc1ccccc1C(=O)NC1CC2CCCC(C1)N2Cc1ccc(Cl)cc1 (stereo not drawn)	-9	1	0%	0%	-27%	-73*
Cc1cc(C(=O)N/N=C/C(Cl)=C/c2ccccc2)c(C)o1	-4	4	1%	-5%	2%	-33*
CC(=O)c1ccc(NC(=O)Cn2cc(S(=O)(=O)Cc3cccc(Cl)c3)c3ccccc32)cc1	-2	6	nt	nt	nt	-11
Cc1nc2ccccc2n1CC(O)COc1ccccc1Cl (stereo not drawn)	-8	20	2%	1%	13%	-46*
CCOC(=O)CSc1nc2cc3c(cc2c(=O)n1CCCCCC(=O)NCc1ccc(OC)cc1)OCO3	-3	2	nt	nt	nt	-3
OC(COc1ccc(Br)cc1)CN1CCC(Cc2ccccc2)CC1 (stereo not drawn)	-11	18	-1%	-1%	-7%	-43*
O=C(NCCc1ccccc1)c1ccc(Cn2c(SCc3cccc(F)c3)nc3cccnc32)cc1	0	8	2%	nt	-16%	4
Cc1oc(-c2ccccc2Cl)nc1CN1CCCCC1c1cccnc1 (stereo not drawn)	-8	-1	-2%	1%	8%	-32*
CC(=O)Nc1ccc(NC(=O)COC(=O)/C=C/c2ccc3c(c2)OCO3)cc1	nt	4	1%	nt	9%	15
Cc1cccc(N2CCN(C(=O)CCC(=O)NNc3nc4ccccc4c4nc(C)nn34)CC2C)c1 (stereo not drawn)	-5	1	nt	nt	nt	-9
CS(=O)(=O)Nc1ccccc1C(=O)NCCSc1ccc(Cl)cc1	-7	16	0%	-4%	8%	-32*
CCCCC(=O)Nc1nc(C)c(C(C)=O)s1	nt	3	0%	3%	13%	-50*
Cc1ncc(CO)c(CNc2ccc(Oc3ccccc3)cc2)c1O	-8	10	3%	0%	8%	-37*
CCOc1ccc(NC(=O)c2c(NC(=O)c3ccco3)sc3c2CCC(C(C)(C)C)C3)cc1 (stereo not drawn)	-2	0	nt	nt	nt	11
Cc1cccnc1NC(=O)c1ccc([N+](=O)[O-])o1	0	1	-2%	2%	-8%	19
CCN(CC)CCNC(=O)c1[nH]c2ccc(OCc3ccccc3)cc2c1C	-7	126*	-1%	0%	-8%	-64*
CCCCOc1ccccc1C1CC(=O)NC2=C1C(=O)CCC2 (stereo not drawn)	-5	15	-6%	-1%	-13%	-48*
CCCN1CCN(c2nc3c([nH]2)c(=N)ncn3CC(O)CO)CC1 (stereo not drawn)	2	0	0%	1%	-20%	-27
CCCN1C(=O)/C(=C\C=C2\N(CC)c3ccccc3C2(C)C)SC1=S	-2	92*	7%	7%	-1%	2
Cc1ccc(C)c(S(=O)(=O)c2nnn3c2nc(Nc2ccc(C)c(C)c2)c2sccc23)c1	-5	1	nt	nt	nt	-6
CCOc1ccc(CCNC(=O)CSc2nnnn2-c2ccccc2)cc1OCC	-2	-1	nt	nt	nt	6
SMILES	D1 potentiator	D1 agonist	USP2a inh	GALK inhibitor	Eya2 inh	D1 antag
COc1cc(CN2CCc3nc(N4CCN(c5ccccn5)CC4)ncc3C2)cc(OC)c1OC	0	8	nt	nt	nt	-31*
CC(C)c1ccc(N2C(=O)N(Cc3ccccc3Cl)c3ccccc3S2(=O)=O)cc1	-3	4	nt	nt	nt	-3
Cc1ccc(OCC(=O)NCC2(N3CCN(C)CC3)CCCCC2)cc1C	-1	14	nt	nt	nt	1
CN(Cc1ccccc1F)c1ccc(S(=O)(=O)N2CCCC2)cn1	-8	13	-1%	0%	-9%	-32*
Cc1c(CC(=O)N2CCCCC2)c(=O)oc2c(C)c3occ(C(C)(C)C)c3cc12	1	1	nt	nt	nt	12
N/C(=N/O)C(c1ccccc1)c1ccccc1	1	4	-1%	1%	-1%	-44*
C/C(=N\NC(=S)NCc1ccccc1)c1ccccc1	0	1	3%	2%	-2%	14
Cc1cc(C)c2c(c1)C1C=CCC1C(C(=O)O)N2 (stereo not drawn)	10	0	nt	nt	nt	12
O=C(CCN1CCN(c2ccccc2)CC1)c1ccc(Br)cc1	-17	2	3%	-6%	4%	-30*
Cc1onc(-c2ccccc2Cl)c1C(=O)NCc1ccccn1	1	3	0%	-2%	5%	2
CC(C)(C)NC(=O)Cn1nnc(-c2ccc(OCc3c(F)cccc3Cl)cc2)n1	-6	9	2%	-6%	-4%	-32*
O=C(COC(=O)c1ccc(Cl)cc1)NC1CCCCCC1	nt	5	0%	nt	3%	-18
COC(=O)c1ccc(N2CCc3ccccc32)c([N+](=O)[O-])c1	3	0	4%	1%	-16%	-14
COc1ccc(C(=O)CC(=O)c2ccc(OC)cc2)cc1	-5	1	4%	-2%	4%	-28
CC(C)(CCl)C(=O)Nc1ccc(OC(F)(F)F)cc1	-5	9	-2%	0%	-17%	-11
Cc1ccc(C(=O)NC(=S)NNC(=O)c2ccccc2)cc1	-5	200*	2%	5%	12%	-42*
Cn1c2cc(C#N)sc2c2cnn(Cc3ccccc3F)c(=O)c21	0	0	nt	nt	nt	12
CCOC(=O)c1cnn(-c2ccc(NS(=O)(=O)c3ccc(Cl)cc3)cc2)c1C(F)(F)F	-5	6	-2%	0%	-18%	-62*
CCN(CC)C(=O)COc1ccc(/C(C)=N/NC(=O)c2ccccc2O)cc1	-4	2	2%	8%	-3%	-51*
